Bioassay records: PubChem, several laboratories
Hits are enriched below; roughly 3.7% of the tested compounds scored in any of these assays.
BoNT-F LC inh = BoNT/F light chain protease inhibitors, primary screen, biochemical, flow cytometry, MLPCN library | Botulinum neurotoxin type F light chain protease (Clostridium botulinum) | Multiplex microsphere protease cleavage assay | inhibition, % at 10 µM | AID 588497, 2011 | actives 0.22% (n = 360,000); in the data active = inhibition above about 35%, passing the limit was not always enough; inconclusive = no clear call, values can overlap the other calls; also: plate controls were buffer without enzyme for full effect and enzyme alone for no effect
BoNT-A LC inh2 = BoNT/A light chain protease inhibitors, primary screen, biochemical, flow cytometry, MLPCN library | AID 588499, 2011 | inhibition, % at 10 µM | Botulinum neurotoxin type A light chain protease (Clostridium botulinum A str. ATCC 3502) | actives 0.17% (n = 360,000) | multiplex microsphere protease substrate cleavage; also: plate controls were buffer without enzyme for full effect and enzyme alone for no effect
Anthrax LF prot = Bacillus anthracis LF protease inhibitors, primary screen, biochemical, multiplex microsphere, MLPCN library | Lethal factor (Bacillus anthracis), P15917 | multiplex microsphere protease cleavage assay | inhibition, % at 10 µM | actives 0.12% (n = 360,000) | AID 588501, 2011; also: plate controls were buffer without enzyme for full effect and enzyme alone for no effect
Target sequence (P15917 whole entry, looked up): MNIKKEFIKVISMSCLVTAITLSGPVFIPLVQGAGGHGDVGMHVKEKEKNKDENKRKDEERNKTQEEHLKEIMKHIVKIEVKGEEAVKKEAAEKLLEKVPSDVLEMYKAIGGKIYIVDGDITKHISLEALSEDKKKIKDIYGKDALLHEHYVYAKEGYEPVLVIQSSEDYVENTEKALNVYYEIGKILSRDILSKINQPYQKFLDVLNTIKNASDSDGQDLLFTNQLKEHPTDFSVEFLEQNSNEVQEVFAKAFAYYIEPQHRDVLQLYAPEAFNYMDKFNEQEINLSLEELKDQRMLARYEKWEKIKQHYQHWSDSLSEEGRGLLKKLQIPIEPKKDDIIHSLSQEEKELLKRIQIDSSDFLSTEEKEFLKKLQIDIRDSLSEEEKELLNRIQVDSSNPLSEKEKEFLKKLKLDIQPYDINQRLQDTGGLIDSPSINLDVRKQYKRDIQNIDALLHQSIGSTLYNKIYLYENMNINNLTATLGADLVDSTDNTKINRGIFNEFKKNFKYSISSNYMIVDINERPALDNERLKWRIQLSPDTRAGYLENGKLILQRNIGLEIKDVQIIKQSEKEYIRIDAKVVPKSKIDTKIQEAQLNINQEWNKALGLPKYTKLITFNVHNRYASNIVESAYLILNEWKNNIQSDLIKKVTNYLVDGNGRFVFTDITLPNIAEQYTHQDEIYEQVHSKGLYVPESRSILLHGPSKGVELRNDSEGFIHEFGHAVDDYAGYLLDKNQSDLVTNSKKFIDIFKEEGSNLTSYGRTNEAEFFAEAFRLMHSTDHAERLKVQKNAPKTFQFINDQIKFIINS
Autofluor counter = compound fluorescence in toxin protease inhibitor counterscreen; compound autofluorescence counterscreen, microsphere flow cytometry; active compounds read high; actives 3.1% (n = 360,000); fluorescence intensity (concentration not given with the values); in the data active = fluorescence intensity above about 16000; inconclusive = no clear call, values can overlap the other calls
MazF activator = activators of E. coli MazEF toxin-antitoxin RNase, primary screen, biochemical, fluorescence, uHTS; Endoribonuclease toxin MazF (Escherichia coli (strain K12)), P0AE70; FAM/BHQ RNA-DNA oligo cleavage fluorescence, 5 h; activation, % at 20 µM; actives 0.32% (n = 350,000); in the data active = activation above about 50%
* hit, by the source's call; u = inconclusive; x = no result given. Rule as the data show it, unless noted: active = inhibition above about 30%; inconclusive = no clear call, values can overlap the other calls; inactive = below that.

SMILES | BoNT-F LC inh | BoNT-A LC inh2 | Anthrax LF prot | Autofluor counter | MazF activator
COc1cccc(C(=O)N(CN2CCCC2=O)c2cccc(Cl)c2)c1 | -7.9 | -0.9 | 10.4 | 6225 | -10.3
COc1ccc(CNS(=O)(=O)c2ccc(OC)cc2)cc1 | -18.1 | -1.2 | -2.6 | 2583 | 4.4
CCc1ccccc1NC(=O)CN1CCN(C(=O)CNC(=O)c2ccc(-c3ccccc3)cc2)CC1 | -2.9 | -0.7 | -3.2 | 3774 | 1.2
CCOC(=O)COc1ccc(S(=O)(=O)Nc2ccc3c(c2)OCO3)cc1 | -11.0 | -0.7 | -5.4 | 11349 | -11.6
COc1ccc2c(c1)c1ncn(CCN3CCCC3)c(=O)c1n2C | -2.2 | -2.2 | -0.8 | 21856* | 2.4
CCCn1c(SCC(=O)NCc2ccco2)nc2c1c(=O)n(C)c(=O)n2C | -1.4 | 1.0 | -0.1 | 22819* | 4.7
O=C(O)c1c2c(nc3ccc(F)cc13)CCC2 | 6.2 | 6.0 | -0.3 | 20799* | 2.1
COC(=O)c1ccccc1CON1C(=O)C(C)(C)N(OCc2ccccc2C(=O)OC)C(=O)C1(C)C | 2.4 | 1.6 | -0.8 | 16139* | 0.3
COc1ccccc1N1CCN(c2cc(=O)n(-c3ccccc3Cl)c(=O)[nH]2)CC1 | -7.4 | -5.1 | -4.3 | 21673* | -3.7
O=C(O)C1C(c2ccccc2)C(C(=O)Oc2ccccc2)C1c1ccccc1 (centres undefined) | -5.5 | -1.5 | 0.1 | 24658* | 2.6
Cc1ccccc1OCCCCCNCCO | -11.6 | -0.3 | -2.4 | 11071 | 0.2
CSc1nc(NCCN(C)C)c2sc3nc(-c4ccco4)c4c(c3c2n1)CCC4 | -6.1 | 5.9 | -2.2 | 4150 | -6.5
Cn1c(O)c(N=Nc2ccccc2)c2ccccc21 | 25.4 | -3.7 | -6.7 | 3119 | -7.2
Nc1nc(Cl)cc(N2CCC(c3cc(-c4ccc(Cl)cc4Cl)n[nH]3)CC2)n1 | -6.0 | -2.1 | -2.6 | 21717* | -8.4
O=C(CSc1nccc(=O)[nH]1)c1ccccc1Br | -1.8 | -0.4 | -2.6 | 16683* | -8.5
CC(C)C(c1nnnn1C(C)(C)C)N1CCC(Cc2ccccc2)CC1 (centres undefined) | u | u | u | 18261* | -20.9
CCOC(=O)c1ccc(NC(=O)CSCc2ccco2)cc1 | -3.1 | u | 0.0 | 16501* | -5.6
CC(C)C(C(=O)Nc1ccc2c(c1)OCCO2)N1C(=O)c2ccccc2C1=O (centres undefined) | -6.7 | -0.3 | -6.0 | 8355 | -4.5
CC(C)C[C@H]1CN(CCCC[C@H]2CNC(=O)C(=O)N2CC2CCCCC2)C(=O)C(=O)N1CCC1CCCCC1 | 0.8 | 0.3 | -7.4 | 5141 | x
CCOc1ccccc1NC1=C(OC)C(=O)C(Nc2ccccc2OCC)=C(OC)C1=O | -4.3 | 0.1 | -6.7 | 3574 | 11.2
CCCCOC(=O)c1ccc(NC(=O)CSC2=Nc3ccccc3C3CC=NN23)cc1 (centres undefined) | -4.5 | -1.1 | -2.1 | 22279* | -20.9
CCOc1ccccc1C(=O)NC(C(=O)OCn1nnc2ccccc2c1=O)C(C)C (centres undefined) | -1.8 | -0.3 | 0.2 | 3636 | 8.3
COc1ccc(NC(=O)c2oc3ccccc3c2NC(=O)c2ccco2)c(OC)c1 | -3.7 | -1.6 | -1.3 | 23875* | 1.0
O=C(CC[C@H]1O[C@@H](n2ccc(=O)[nH]c2=O)[C@H](O)[C@@H]1O)N[C@H](Cc1ccccc1)C(=O)NC1CCCCC1 | -0.6 | -1.2 | -0.5 | 5713 | x
CCC(=O)c1ccc(OCC(=O)OCc2csc(CC(=O)Nc3ccccc3C)n2)cc1 | 4.2 | -0.3 | 0.5 | 3067 | -3.0
SMILES | BoNT-F LC inh | BoNT-A LC inh2 | Anthrax LF prot | Autofluor counter | MazF activator
Cc1ccc(S(=O)(=O)N(C)CC(=O)NCC(c2ccco2)N(C)C)cc1 (centres undefined) | -3.0 | 3.0 | -1.7 | 8695 | 5.6
COc1ccc(-c2ccc3c(c2)C2CC3CCN2C(=O)OCc2ccccc2)cc1 (centres undefined) | -3.3 | -0.3 | -2.6 | 3820 | -9.2
O=C(NCCNC(=O)c1cc(OCC(F)(F)F)ccc1OCC(F)(F)F)Nc1cccc(C(F)(F)F)c1 | -7.6 | u | 0.4 | 24354* | -2.2
COCCCNC(=O)/C(C#N)=c1\s/c(=C\c2ccccc2OC(F)F)c(=O)n1CCCOC | -6.4 | 0.4 | -2.9 | 10334 | 97.9*
O=C(Nc1nc2ccccc2[nH]1)C12CC3CC(CC(C3)C1)C2 | -19.7 | 0.2 | 1.0 | 2333 | 15.5
O=c1[nH]c(=S)[nH]c2c1C(C1CCCCC1)OC(C1CCCCC1)C2 (centres undefined) | 3.9 | 0.5 | 4.1 | 5463 | x
Cn1c(=O)oc2cc(S(=O)(=O)NCCN3CCCCCC3)ccc21 | -13.4 | u | -4.9 | 21921* | 1.8
CCc1ccc(NC(=O)c2ccnc(C(C)(C)C)c2)cc1 | -2.4 | -1.1 | -1.5 | 24202* | 2.4
